Reference: PubChem BioAssay AID686965 (The Scripps Research Institute Molecular Screening Center, 2013)
Unmarked numbers belong to inactive results. The rule behind the calls is not given here.

Assay: quenching of GFP signal – biochemical, fluorescence, dose response, round 2, artefact control for Rin1-Abl interaction inhibitor project, late-stage follow-up (AID 686965)
Conditions: GFP fluorescence quenching/inhibition counterscreen

**Q.** With `COc1ccc(COc2ccn(C)c(=O)c2)cc1` as the molecule, how does the IC50 read?
**A.** Its IC50 is greater than 67.5 µM.

**Q.** Which IC50 does the source give for `COc1ccc(COc2ccnc(OC)c2)cc1` here?
**A.** The IC50 was greater than 67.5 µM.

**Q.** With `Cn1ccc(OCc2ccc(F)cc2)cc1=O` as the molecule, how does the IC50 read?
**A.** The IC50 was greater than 67.5 µM.

**Q.** With `O=c1cc(OCc2ccc(F)cc2)cc[nH]1` as the molecule, how does the IC50 read?
**A.** The IC50 was greater than 67.5 µM.

**Q.** Which IC50 does the source give for `COc1cc(OCc2ccccc2)ccn1` here?
**A.** Its IC50 is greater than 67.5 µM.

**Q.** With `Cn1ccc(OCc2ccccc2)cc1=O` as the molecule, how does the IC50 read?
**A.** The IC50 was greater than 67.5 µM.

**Q.** With `COc1ccc(COc2cc[nH]c(=O)c2)cc1` as the molecule, how does the IC50 read?
**A.** Its IC50 is greater than 67.5 µM.

**Q.** With `Nc1cc(OCc2ccccc2)ccn1` as the molecule, how does the IC50 read?
**A.** The IC50 was greater than 67.5 µM.

**Q.** Which IC50 does the source give for `O=c1cc(OCc2ccccc2)cc[nH]1` here?
**A.** Its IC50 is greater than 67.5 µM.

**Q.** For `COc1cc(OCc2ccc(F)cc2)ccn1`, which IC50 is on record?
**A.** Its IC50 is greater than 67.5 µM.
